The values below come from PubChem BioAssay (NCATS).

Inconclusive results are not listed. The source made the active and inactive calls. Unless noted, calls come from the whole dose curve.

Test [1] deals with Lysosomal acid glucosylceramidase (Homo sapiens) (UniProt P04062). The test is described as follows: Glucocerebrosidase-p2 (AID 348; in the data active = potency below about 10 µM; note: potency is the fitted concentration of half-maximal effect). To be noted: purified GBA, blue fluorogenic substrate, 40 min. A digest of the protocol: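 Normal human glucocerebrosidase (0.2 nM) with blue fluorogenic substrate (80 uM final) in citrate/phosphate pH 5.9 with 10mM sodium taurocholate, 0.01% tween-20; 40 min RT, NaOH/glycine stop; fluorescence Ex 365/Em 440; AC50 from a titration from 0.6 nM upwards.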
Lysosomal acid glucosylceramidase (Homo sapiens), sequence (P04062 whole entry, looked up): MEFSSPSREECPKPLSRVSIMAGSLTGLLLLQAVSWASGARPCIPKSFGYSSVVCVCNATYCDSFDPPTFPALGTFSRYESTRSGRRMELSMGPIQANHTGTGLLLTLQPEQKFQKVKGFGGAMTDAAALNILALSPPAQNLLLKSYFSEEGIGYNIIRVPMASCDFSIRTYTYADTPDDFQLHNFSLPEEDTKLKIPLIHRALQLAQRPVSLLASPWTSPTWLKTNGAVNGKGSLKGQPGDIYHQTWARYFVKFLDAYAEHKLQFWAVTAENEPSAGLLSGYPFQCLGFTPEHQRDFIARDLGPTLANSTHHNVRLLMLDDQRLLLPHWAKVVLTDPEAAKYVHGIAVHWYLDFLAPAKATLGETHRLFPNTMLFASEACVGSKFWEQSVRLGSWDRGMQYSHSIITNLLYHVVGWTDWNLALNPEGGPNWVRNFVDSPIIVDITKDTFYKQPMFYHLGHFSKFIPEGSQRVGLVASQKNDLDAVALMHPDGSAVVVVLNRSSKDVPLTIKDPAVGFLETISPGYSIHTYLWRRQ

A short description of test [2]: AP1 Signaling Pathway (AID 357; active = well fitted curve in either direction with a large enough effect, not every such curve was filed as active;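 note: ME-180 reporter cells stimulated with EGF at its EC50 level; % is set by controls: 0 for no effect and ±100 for the full control effect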). The conditions noted are these: ME-180 AP-1-bla reporter, EGF-induced, beta-lactamase ratio, 5 h; at 7.69 µM (top of the series) unless noted. A digest of the protocol: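 Beta-lactamase reporter under AP-1 response element, ME-180 background. Stimulus: EC50 EGF. Compound exposure 5 h, 37 °C. Detection: CCF4, 2.5 h RT, 460/530 nm. Values: AC50 from titration.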

Test [3] addresses Cytochrome P450 1A2 (Homo sapiens) (UniProt P05177). The test is described as follows: p450-cyp1a2 (AID 410).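 For activity change, negative = inhibition: -100% = full effect of reference inhibitor.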 Note: potency is the fitted concentration of half-maximal effect. To be noted: recombinant CYP1A2, luciferin-ME demethylation, luminescence; series mostly up to 57 µM. Put shortly: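 Luminescent demethylation readout: Luciferin-ME (100uM, equal to Km) turned over by 20nM CYP1A2 for 60 min at room temperature after NADPH regeneration addition, following 10 min compound preincubation. Normalization used 57 uM furafylline as full inhibition.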

Test [4] can be described thus: Stat Signaling Pathway (AID 446; active = well fitted curve in either direction with a large enough effect, not every such curve was filed as active;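 note: ME-180 cervical cancer cells given 40 pM IL-6 alongside compound; SIE-controlled beta-lactamase reporter measured as 460/530 nm FRET emission ratio; % is set by controls: 0 for no effect and ±100 for the full control effect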). To be noted: ME-180 (cervical carcinoma) SIE beta-lactamase reporter, IL-6 stimulated, 5 h; at 7.69 µM (top of the series) unless noted. Put shortly:
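Overnight-plated ME-180 cells bearing a STAT Inducible Element beta-lactamase reporter; 5 h co-exposure to compound and 40 pM IL-6; values normalized to 300 pM IL-6 and 125 nM JAK inhibitor controls.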

Test [5] addresses Glucocorticoid receptor (Homo sapiens) (UniProt P04150). The test is described as follows: GR-EFC Redistribution (AID 451). Note: potency is the fitted concentration of half-maximal effect. To be noted: CHO-K1 GR-EFC translocation, beta-gal luminescence, 2 h. Put shortly: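 CHO-K1 cells expressing nuclear EA and GR-ED fragments of b-gal; compounds titrated up to 46 uM final, 2 h at 37 C. GR nuclear translocation read as complemented b-gal luminescence after 1 h RT detection.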

Test [6] concerns the target Mitogen-activated protein kinase 10 (Mus musculus) (UniProt Q61831). The test is described as follows: JNK3 AlphaScreen Assay (AID 530; active = well fitted curve in either direction with a large enough effect, not every such curve was filed as active;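 note: kinase came from lysate of stimulated human HepG2 cells; signal reports phosphorylation of biotinylated GST-cJun 1-79 at Ser73 with 10 µM ATP; % is set by controls: 0 for no effect and ±100 for the full control effect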). The conditions noted are these: JNK3 lysate, c-Jun phosphorylation; series mostly up to 57.1 µM. A digest of the protocol:
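Activity was read by AlphaScreen after JNK3-containing HepG2 lysate (cytokine pre-activated) phosphorylated biotinylated GST-cJun with 10 uM ATP at room temperature. Phospho-Ser73 cJun antibody with Protein-A acceptor beads provided detection.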

The target in test [7] is 3',5'-cyclic-AMP phosphodiesterase 4B (Homo sapiens) (UniProt Q07343). The test is described as follows: qHTS Assay for Inhibitors of PDE-IV (AID 607; active = well fitted activation curve with a large enough effect in the main read-out, with a control signal flat, not every such curve was filed as active; note: % of control where 0% means no effect). The conditions noted are these: HEK293 ACTOne CNG channel cells, membrane potential fluorescence; series mostly up to 22.9 µM. A digest of the protocol: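 Live HEK293 cells with a modified cyclic nucleotide-gated (CNG) channel report intracellular cAMP via membrane-potential dye fluorescence (ex 535/em 590 nm). Endogenous PDE-IV was targeted. Compounds were tested at up to 22.9 uM final; RO 20-1724 100 uM served as control.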
3',5'-cyclic-AMP phosphodiesterase 4B (Homo sapiens), sequence (Q07343 whole entry, looked up): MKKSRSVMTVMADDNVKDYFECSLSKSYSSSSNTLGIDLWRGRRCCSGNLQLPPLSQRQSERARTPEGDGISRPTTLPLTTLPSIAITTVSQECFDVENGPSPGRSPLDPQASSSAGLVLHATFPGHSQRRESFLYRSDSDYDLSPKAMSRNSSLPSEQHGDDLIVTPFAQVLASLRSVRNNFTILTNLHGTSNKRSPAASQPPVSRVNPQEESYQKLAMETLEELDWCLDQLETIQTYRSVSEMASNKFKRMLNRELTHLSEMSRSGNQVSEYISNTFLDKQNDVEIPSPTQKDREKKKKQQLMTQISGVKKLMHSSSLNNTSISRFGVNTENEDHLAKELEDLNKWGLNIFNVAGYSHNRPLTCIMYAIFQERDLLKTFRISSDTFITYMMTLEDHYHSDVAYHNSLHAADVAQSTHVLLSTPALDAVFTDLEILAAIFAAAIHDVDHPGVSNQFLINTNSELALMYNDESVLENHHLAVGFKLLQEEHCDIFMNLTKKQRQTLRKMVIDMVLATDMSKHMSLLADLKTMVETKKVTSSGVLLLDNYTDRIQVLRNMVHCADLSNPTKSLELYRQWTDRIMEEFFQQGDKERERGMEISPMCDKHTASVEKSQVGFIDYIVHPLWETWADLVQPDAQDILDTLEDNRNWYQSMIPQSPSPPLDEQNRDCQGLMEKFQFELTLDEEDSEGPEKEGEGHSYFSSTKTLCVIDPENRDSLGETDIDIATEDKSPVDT
On the technique in general: qHTS replaces the single test concentration by a dilution series.

Test [8] is described as follows: qHTS Assay for Lipid Storage Modulators (AID 1519). The conditions noted are these: Drosophila S3 cells, BODIPY lipid droplet/cell ratio, laser cytometry, cells loaded with oleic acid; for activity change, negative = inhibition: at 57.5 µM (top of the series). A digest of the protocol:
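Cells seeded at 5,000 per well were treated with compounds over a concentration series and loaded with oleic acid (400 uM, as added). Lipid droplet fluorescence (488 nm excitation, 500-530 nm channel) was read by laser-scanning cytometry and normalized to 20 uM Triacsin C.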

Test [9] can be described thus: Primary qHTS for small molecule stabilizers of the endoplasmic reticulum resident proteome: Secreted ER Calcium Modulated Protein (SERCaMP) assay (AID 1508630; active = well fitted curve in the direction sought with a large enough effect; an effect the other way counts as inactive or inconclusive; note: % is set by controls: 0 for no effect and ±100 for the full control effect). To be noted: SH-SY5Y GLuc-SERCaMP (Gaussia luciferase released on ER calcium loss) secretion, thapsigargin, luminescence; series mostly up to 38.4 µM. Put shortly:
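The SH-SY5Y reporter protocol was run at 3 concentrations up to 38.3 uM (primary) or 11 concentrations (follow-up): 16 h compound, 100 nM thapsigargin for 4 h, then extracellular luciferase luminescence.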

The target of test [10] is Glucocorticoid receptor (Homo sapiens) (UniProt P04150). The test is described as follows: GR-GFP Redistribution (AID 450;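 active = compounds whose dose series gives a full or clear partial fitted curve of increased nuclear translocation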; note: potency is the fitted concentration of half-maximal effect). The conditions noted are these: U2OS GR-GFP nuclear translocation, laser cytometry, 2 h.
Glucocorticoid receptor (Homo sapiens), sequence (P04150 whole entry, looked up, the tested form may be a part): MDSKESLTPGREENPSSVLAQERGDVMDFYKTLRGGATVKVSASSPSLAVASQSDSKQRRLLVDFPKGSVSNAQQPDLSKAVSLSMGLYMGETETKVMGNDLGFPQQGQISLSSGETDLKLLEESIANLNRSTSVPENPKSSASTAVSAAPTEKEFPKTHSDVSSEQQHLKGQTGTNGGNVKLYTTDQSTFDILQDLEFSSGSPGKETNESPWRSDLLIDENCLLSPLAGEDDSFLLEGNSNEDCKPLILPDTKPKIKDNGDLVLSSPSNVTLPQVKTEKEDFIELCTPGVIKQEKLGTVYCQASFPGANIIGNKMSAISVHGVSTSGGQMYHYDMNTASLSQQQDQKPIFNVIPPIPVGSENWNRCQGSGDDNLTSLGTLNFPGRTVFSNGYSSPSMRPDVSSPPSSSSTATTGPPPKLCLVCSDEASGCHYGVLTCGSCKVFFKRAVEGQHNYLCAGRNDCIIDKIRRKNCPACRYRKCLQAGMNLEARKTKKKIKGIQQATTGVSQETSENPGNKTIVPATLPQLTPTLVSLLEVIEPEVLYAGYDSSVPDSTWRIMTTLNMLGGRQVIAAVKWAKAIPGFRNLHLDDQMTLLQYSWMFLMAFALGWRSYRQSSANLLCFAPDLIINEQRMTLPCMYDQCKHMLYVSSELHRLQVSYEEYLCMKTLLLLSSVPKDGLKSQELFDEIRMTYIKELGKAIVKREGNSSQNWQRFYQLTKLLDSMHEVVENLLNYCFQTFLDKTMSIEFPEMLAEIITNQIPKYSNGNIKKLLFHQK
Test [11] concerns the target Cytochrome P450 3A4 (Homo sapiens) (UniProt P08684). The test is described as follows: qHTS Assay for Inhibitors and Substrates of Cytochrome P450 3A4 (AID 884; active = well fitted curve in the direction sought with a large enough effect; an effect the other way counts as inactive or inconclusive; note: potency is the fitted concentration of half-maximal effect; nearly all actives have a fitted effect of over 50% in size). The conditions noted are these: recombinant CYP3A4, Luciferin-PPXE luminescence; series mostly up to 57.1 µM. Put shortly: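 Luminescent readout of luciferin produced by CYP3A4 (20 nM) dealkylation of Luciferin-PPXE, 25 uM (its KM). NADPH-driven reaction ran 60 min at RT after 10 min compound preincubation; data scaled to 57 uM ketoconazole as 100% inhibition.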

For test [12] the target is unchanged. The test is described as follows: qHTS Assay for Activators of Cytochrome P450 3A4 (AID 885; active = well fitted curve in the direction sought with a large enough effect; an effect the other way counts as inactive or inconclusive; note: nearly all actives have a fitted effect of over 65% in size). To be noted: recombinant CYP3A4, Luciferin-PPXE luminescence, 60 min; series mostly up to 57.1 µM. Put shortly:
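Using 20nM recombinant human CYP3A4 in potassium phosphate (200mM), substrate Luciferin-PPXE at 25uM, luminescent luciferin detection followed a 60-min RT NADPH reaction; data scaled to 57 uM ketoconazole.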

Test [13] has as its target Cytochrome P450 2D6 (Homo sapiens) (UniProt P10635). The test is described as follows: qHTS Assay for Inhibitors and Substrates of Cytochrome P450 2D6 (AID 891; active = well fitted curve in the direction sought with a large enough effect; an effect the other way counts as inactive or inconclusive; note: potency is the fitted concentration of half-maximal effect; nearly all actives have a fitted effect of over 60% in size). The conditions noted are these: recombinant CYP2D6, luciferin-ME EGE luminescence; series mostly up to 57.1 µM. Put shortly: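 Luminescent read-out of luciferin formed by 5 nM human CYP2D6 demethylating 30 uM Luciferin-ME EGE (Km level) over 60 min at room temperature after NADPH regeneration addition. Data normalized to full inhibition by 1.43 uM quinidine.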

Test [14] in a line: Confirmation and Secondary Assay for Modulators of Hemoglobin Beta Chain Splicing at IVS2 654 locus (AID 910; active = well fitted curve in the direction sought with a large enough effect; an effect the other way counts as inactive or inconclusive;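 note: HeLa cells stably carrying EGFP split by mutant beta-globin IVS2-654 intron; % of control where 0% means no effect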). To be noted: HeLa EGFP-654 splicing reporter, GFP fluorescence, 48 h; series mostly up to 38.3 µM. Put shortly:
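HeLa cells stably expressing EGFP interrupted by β-globin IVS2-654 intron, seeded overnight in Opti-MEM/2% FCS, then treated 2 days at 37 °C. Restored splicing read as total peak GFP intensity per well by laser scanning cytometry (488 nm excitation, 500–520 nm emission); 500 nM antisense PNA as control.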

Test [15] can be described thus: Confirmation and Secondary Assay for Modulators of Hemoglobin Beta Chain Splicing at IVS2 705 locus (AID 930; active = well fitted curve in the direction sought with a large enough effect; an effect the other way counts as inactive or inconclusive;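 note: HeLa cells stably expressing the EGFP-705 splicing reporter; GFP fluorescence per well restored by corrected splicing of the IVS2-705 intron in EGFP; % of control where 0% means no effect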). To be noted: HeLa EGFP-705 splicing reporter, GFP fluorescence, 48 h; series mostly up to 38.3 µM. A digest of the protocol:
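First, HeLa EGFP-705 cells are seeded at 500/well in Optimem with 2% FCS and left overnight. Next, compound or DMSO is added for 2 days. Finally wells are laser-scanned and total peak GFP intensity scored.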

Test [16] concerns the target Ubiquitin carboxyl-terminal hydrolase 1 (Homo sapiens) (UniProt O94782). The test is described as follows: Inhibitors of USP1/UAF1: Pilot qHTS (AID 504865; active = well fitted curve in the direction sought with a large enough effect; an effect the other way counts as inactive or inconclusive;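 note: rhodamine fluorescence freed from ubiquitin-rhodamine substrate followed over time; top concentration of the series differs between compounds; % is set by controls: 0 for no effect and ±100 for the full control effect; nearly all actives have a fitted effect of over 35% in size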). The conditions noted are these: purified USP1/UAF1, Ub-rhodamine cleavage fluorescence; series mostly up to 54.9 µM. Put shortly: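 USP1/UAF1 complex at 1 nM preincubated 15 min at room temperature with compound, then Ub-Rho substrate added at 150 nM final. Fluorescence (480/540 nm) read kinetically in 50 mM HEPES pH 7.8, 0.5 mM EDTA, 1 mM TCEP, 0.1 mg/ml BSA, 0.01% Tween-20.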

Where [17] appears, read: measured here: cell count channel max response.
The mark [18] stands for this setting: measured here: lipid channel max response.

Cytochrome P450 1A2 (Homo sapiens), sequence (P05177 whole entry, looked up): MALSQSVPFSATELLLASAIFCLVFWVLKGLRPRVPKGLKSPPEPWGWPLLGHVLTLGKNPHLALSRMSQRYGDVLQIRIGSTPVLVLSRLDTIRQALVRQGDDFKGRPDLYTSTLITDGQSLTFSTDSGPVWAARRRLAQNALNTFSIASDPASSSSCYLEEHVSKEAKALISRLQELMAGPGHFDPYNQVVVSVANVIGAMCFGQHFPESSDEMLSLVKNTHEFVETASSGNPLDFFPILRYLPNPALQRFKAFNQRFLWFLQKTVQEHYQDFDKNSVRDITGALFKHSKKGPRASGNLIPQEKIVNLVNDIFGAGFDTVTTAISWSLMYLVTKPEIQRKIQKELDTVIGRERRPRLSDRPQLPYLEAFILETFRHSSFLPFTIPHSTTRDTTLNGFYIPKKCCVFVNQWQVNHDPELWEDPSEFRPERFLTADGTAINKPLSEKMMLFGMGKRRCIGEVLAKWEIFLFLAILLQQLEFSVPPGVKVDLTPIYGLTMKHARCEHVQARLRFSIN
Cytochrome P450 3A4 (Homo sapiens), sequence (P08684 whole entry, looked up): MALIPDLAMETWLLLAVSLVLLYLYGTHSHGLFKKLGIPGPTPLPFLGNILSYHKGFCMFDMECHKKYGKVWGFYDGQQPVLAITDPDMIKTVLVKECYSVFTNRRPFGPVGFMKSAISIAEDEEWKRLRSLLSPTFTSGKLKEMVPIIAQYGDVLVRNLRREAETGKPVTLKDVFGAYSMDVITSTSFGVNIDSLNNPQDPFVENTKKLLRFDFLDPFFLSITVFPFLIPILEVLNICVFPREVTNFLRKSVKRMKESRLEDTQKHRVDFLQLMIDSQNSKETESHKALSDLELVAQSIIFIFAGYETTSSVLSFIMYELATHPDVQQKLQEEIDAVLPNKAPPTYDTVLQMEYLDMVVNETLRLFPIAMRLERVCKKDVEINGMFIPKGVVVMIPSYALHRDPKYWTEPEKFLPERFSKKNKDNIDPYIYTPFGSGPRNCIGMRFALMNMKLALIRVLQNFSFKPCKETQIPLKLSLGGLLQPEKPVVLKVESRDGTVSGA
Ubiquitin carboxyl-terminal hydrolase 1 (Homo sapiens), sequence (O94782 whole entry, looked up): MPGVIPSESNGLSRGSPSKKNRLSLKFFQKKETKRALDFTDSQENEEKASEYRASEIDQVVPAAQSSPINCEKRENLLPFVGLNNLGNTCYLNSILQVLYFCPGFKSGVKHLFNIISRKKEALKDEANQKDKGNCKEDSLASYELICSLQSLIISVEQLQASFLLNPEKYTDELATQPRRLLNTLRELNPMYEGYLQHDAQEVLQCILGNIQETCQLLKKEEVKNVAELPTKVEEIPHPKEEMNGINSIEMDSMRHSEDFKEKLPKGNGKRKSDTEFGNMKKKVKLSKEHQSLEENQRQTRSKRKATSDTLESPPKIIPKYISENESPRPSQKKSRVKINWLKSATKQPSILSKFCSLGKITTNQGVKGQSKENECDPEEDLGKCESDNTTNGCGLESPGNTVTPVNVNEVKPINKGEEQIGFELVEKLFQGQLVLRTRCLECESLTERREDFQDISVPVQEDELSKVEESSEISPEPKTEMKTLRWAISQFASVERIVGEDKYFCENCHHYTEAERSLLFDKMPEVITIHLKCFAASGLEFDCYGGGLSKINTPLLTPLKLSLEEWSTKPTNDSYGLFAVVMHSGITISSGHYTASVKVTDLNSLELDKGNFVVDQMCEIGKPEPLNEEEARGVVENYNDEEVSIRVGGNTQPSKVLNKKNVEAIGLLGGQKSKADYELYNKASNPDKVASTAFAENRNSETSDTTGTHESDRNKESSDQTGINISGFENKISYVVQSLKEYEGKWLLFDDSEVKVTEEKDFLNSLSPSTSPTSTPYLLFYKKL
Cytochrome P450 2D6 (Homo sapiens), sequence (P10635 whole entry, looked up): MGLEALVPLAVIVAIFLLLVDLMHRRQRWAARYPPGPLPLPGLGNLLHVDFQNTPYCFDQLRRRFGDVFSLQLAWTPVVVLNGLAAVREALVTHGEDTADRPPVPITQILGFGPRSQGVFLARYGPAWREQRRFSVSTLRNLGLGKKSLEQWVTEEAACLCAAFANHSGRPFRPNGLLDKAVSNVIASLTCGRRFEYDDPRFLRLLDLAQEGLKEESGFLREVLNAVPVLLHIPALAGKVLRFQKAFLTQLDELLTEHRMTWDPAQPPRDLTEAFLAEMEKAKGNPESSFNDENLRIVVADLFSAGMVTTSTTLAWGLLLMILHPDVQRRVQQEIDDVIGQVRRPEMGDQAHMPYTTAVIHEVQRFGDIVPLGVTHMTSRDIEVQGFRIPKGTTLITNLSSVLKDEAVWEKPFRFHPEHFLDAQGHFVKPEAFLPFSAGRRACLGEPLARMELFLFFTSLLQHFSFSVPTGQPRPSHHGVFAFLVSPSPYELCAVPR

For `CC(C)CN1CCC2(CC1)CCN(C(=O)c1cccn1C)CC2`, the results for the Potency in test [1] and in test [5] were > 11.4 µM (inactive) and > 46 µM (inactive), respectively. The activity change, negative = inhibition in test [2] was -13.5% (inactive); in [8], 0.342% (inactive). In addition, the Potency result in test [3], in test [6] and in test [7] was “inactive” throughout. The activity, negative = inhibition in test [4] was -4.86% (inactive). Also, the max response in test [8] (setting [17]) was -5.62%; in test [8] (setting [18]) it was -4.46%. In [9], the result was inactive.
For the molecule `O=C(c1csnn1)N1CCC2(CC1)CCN(C(c1ccccc1)c1ccccc1)CC2`, the figures for the Potency in test [1] and in test [5] were > 11.4 µM (inactive) and > 46 µM (inactive), respectively. Further, the activity change, negative = inhibition is -5.85% (inactive) in [2] and -2.09% (inactive) in test [8]. The Potency entry in test [3], in test [6] and in [7] was “inactive” each time. The activity, negative = inhibition in [4] was 4.86% (inactive). The max response in [8] (setting [17]) is 3.93%; in [8] (setting [18]), 2.32%. The outcome in [9] was inactive.
As to `COCC(=O)N1CCC2(CCCN(Cc3ccccc3OC)C2)CC1`, the Potency in test [1] was > 11.4 µM (inactive); in test [5], > 46 µM (inactive). Further, the activity change, negative = inhibition is -2.02% (inactive) in test [2] and -6.35% (inactive) in [8]. Moreover, the Potency result in test [3], in [6] and in [7] was “inactive” in each case. Besides, the activity, negative = inhibition in test [4] was 10.7% (inactive). For the same molecule, the results for the max response in test [8] (setting [17]) and in test [8] (setting [18]) were 2.52% and 0.269%, respectively. Also, the result in test [9] was inactive.
Regarding `O=C(c1cccc(F)c1)N1CCC2(CCCN(Cc3ccccc3)C2)CC1`, the figures for the Potency in [1] and in test [5] were > 11.4 µM (inactive) and > 46 µM (inactive), respectively. Besides, the activity change, negative = inhibition in test [2] was 1.11% (inactive); in test [8] it was -8.15% (inactive). For the same molecule, the Potency result in [3], in test [6] and in [7] was “inactive” throughout. Further, the activity, negative = inhibition in [4] is -5.98% (inactive). Also, the results for the max response in test [8] (setting [17]) and in test [8] (setting [18]) were 20.2% and 12%, respectively. Moreover, the outcome in test [9] was inactive.
For `CN(C)Cc1ccccc1-c1cncnc1NCc1cccnc1`, the Potency was > 11.4 µM (inactive) in test [1]; 12.6 µM (active) in test [3]; > 46 µM (inactive) in [10]; > 46 µM (inactive) in test [5]; 1.58 µM (active) in test [11]; 6.31 µM (active) in test [13]. For the same molecule, the activity change, negative = inhibition in test [2] was -0.642% (inactive); in [8], 2.08% (inactive). Moreover, in test [4], the activity, negative = inhibition is 9.42% (inactive). Besides, the Potency entry in [6], in [7], in test [12], in [14] and in test [16] was “inactive” throughout. Besides, the call in [15] and in [9] was inactive. Further, the max response in test [8] (setting [17]) was 3.75%; in [8] (setting [18]), 4.73%.
For the molecule `CC(C)CN1CCC2(CC1)CCN(C(=O)c1cnccn1)CC2`, the Potency in test [1] is > 11.4 µM (inactive); in [5] it was > 46 µM (inactive). The figures for the activity change, negative = inhibition in [2] and in [8] were -3.54% (inactive) and -2.81% (inactive), respectively. Further, the Potency entry in [3], in test [6] and in test [7] was “inactive” each time. The activity, negative = inhibition in test [4] is 3.68% (inactive). Further, the figures for the max response in test [8] (setting [17]) and in test [8] (setting [18]) were -8.95% and -8.33%, respectively. Also, the result in test [9] was inactive.
